Screen size: about 220,000 compounds; about 650 (0.3%) were called active. Rule as the data show it: active = inhibition above about 40%; inactive = the rest. For the sample, actives were picked, then their nearest neighbours and some compounds at random.
Biological target: Coagulation factor XII (Homo sapiens) (UniProt P00748)
Experiment: coagulation factor XIIa activity inhibition – biochemical, 1536-well, primary screen (AID 800);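 also: 0% = enzyme with no compound and 100% = blank without enzyme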
Conditions: purified FXIIa, Boc-QGR-AMC fluorogenic substrate, 2 h; at 5 µM; stronger effect = higher value

Chain of Coagulation factor XII (Homo sapiens) (P00748 20-372 limits assumed): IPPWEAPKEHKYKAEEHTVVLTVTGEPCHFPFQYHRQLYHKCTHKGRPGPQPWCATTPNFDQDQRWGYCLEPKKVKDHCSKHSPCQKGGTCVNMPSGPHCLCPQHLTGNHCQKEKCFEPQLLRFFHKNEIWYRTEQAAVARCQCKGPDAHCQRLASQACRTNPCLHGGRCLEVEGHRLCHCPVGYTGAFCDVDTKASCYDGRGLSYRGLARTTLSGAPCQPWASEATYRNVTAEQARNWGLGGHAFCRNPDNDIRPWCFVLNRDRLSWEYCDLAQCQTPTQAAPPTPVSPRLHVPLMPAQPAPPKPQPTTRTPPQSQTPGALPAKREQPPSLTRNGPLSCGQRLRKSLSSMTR
Chain of Coagulation factor XII (Homo sapiens) (P00748 373-615 limits assumed): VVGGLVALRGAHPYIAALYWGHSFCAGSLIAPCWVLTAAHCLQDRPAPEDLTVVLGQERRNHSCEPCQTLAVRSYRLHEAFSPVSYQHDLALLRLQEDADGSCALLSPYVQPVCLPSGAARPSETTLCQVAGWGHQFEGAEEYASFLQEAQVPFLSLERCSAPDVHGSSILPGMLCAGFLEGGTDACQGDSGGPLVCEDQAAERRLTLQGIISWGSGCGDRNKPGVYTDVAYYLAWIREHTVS

SMILES | inhibition
CN(C)/C=C/c1c(C#N)c(=O)ncn1Cc1ccccc1 | 53% (active)
CN(C)S(=O)(=O)c1ccc(NC(=O)COC(=O)Cn2[nH]c(=O)c3ccccc3c2=O)cc1 | -3.32% (inactive)
O=C(NC1CCN(Cc2ccccc2)CC1)c1ccc(Oc2cc(Cl)cc(Cl)c2)o1 | 6.33% (inactive)
COc1ccc(CN(C(=O)c2cccs2)c2nccs2)cc1OC | 14.5% (inactive)
O=[N+]([O-])c1cc(Cl)cc(/C=N/NC(=S)Nc2cc(S(=O)(=O)N3CCOCC3)ccc2Cl)c1O | 6.23% (inactive)
CN(c1ccccn1)c1ncnc2[nH]ncc12 | 3.53% (inactive)
CCOC(=O)c1cnc(COc2ccccc2Cl)[nH]c1=O | 3.67% (inactive)
Fc1ccc(-c2csc(-c3ccc(C4SCCS4)cc3)n2)cc1F | 7.1% (inactive)
CCCC[C@@H]1CN=C(N)N1CCc1cc(C(F)(F)F)cc(C(F)(F)F)c1 | 2.17% (inactive)
CC1(C)CC(=O)C=C(Nc2ccccc2)C1 | 6.92% (inactive)
O=C(Cn1cnc2cc([N+](=O)[O-])ccc2c1=O)NC(=O)NCc1ccccc1 | 1.31% (inactive)
CCc1ccc(S(=O)(=O)NCC(O)COc2ccc(OC)cc2)cc1 (centres undefined) | 6.59% (inactive)
Cc1ccc2c(c1)nnc1nnc(SCC(=O)O)n12 | 5.33% (inactive)
CCOc1ccc(C2c3[nH]c4ccccc4c3CCN2Cc2cccn2-c2ncccn2)cc1 (centres undefined) | 4.53% (inactive)
Nc1ccccc1C(=O)NC1CCCCNC1=O (centres undefined) | 3.81% (inactive)
NS(=O)(=O)c1ccc(CCNC(=O)NC2CCCCC2)cc1 | 15% (inactive)
C#CCOCCOCCOCCNc1nc(N2CCN(C(=O)[C@H](CCC(=O)O)n3cc(C(N)CO)nn3)CC2)nc(N2CCN(C(=O)[C@H](CCCCN)n3cc(C(N)CC(C)C)nn3)CC2)n1 (some centres undefined) | 5.53% (inactive)
CC1Cc2ccccc2N1S(=O)(=O)c1ccc(Cl)nc1 (centres undefined) | 1.69% (inactive)
O=C(NNS(=O)(=O)c1ccccc1C(F)(F)F)c1cc2ncc(C(F)(F)F)cc2s1 | 9.81% (inactive)
O=C(O)CCn1c(O)c(C=C2N=c3ccccc3=N2)sc1=S | 12.8% (inactive)
CN=C1C=C/C(=N/N=c2\ccn(O)cc2C)C=C1C | 12.1% (inactive)
O=C(CSC(=S)N1CCCCC1)c1c(F)cccc1F | 6.72% (inactive)
CCOCC(=O)Nc1sc2c(c1C(=O)OCC)CCCC2 | 5.03% (inactive)
COc1ccc2[nH]c(C(=O)Nc3ccccc3Cl)cc2c1 | 6.03% (inactive)

SMILES | inhibition
C/C=N/N(c1ccccc1)c1ccccc1 | 4.81% (inactive)
O=C(O)C1=C[C@H](c2cccs2)C[C@H](OCCCCO)O1 | 7.11% (inactive)
CC(C)(C)c1cc(C(=O)N/N=C/c2ccc([N+](=O)[O-])s2)n[nH]1 | 7.22% (inactive)
COc1ccc(OCC(=O)N2CCN(C(=O)c3cccs3)CC2)cc1 | 0.82% (inactive)
COCc1cc(=O)[nH]c(-c2ccc(C(F)(F)F)cc2)n1 | 8.57% (inactive)
O=C(c1ccc(Cl)cc1)N1N=C(c2ccccn2)CC1(O)C(F)(F)F (centres undefined) | 8.52% (inactive)
CC(NC(=S)Nc1ccc(OC(F)F)cc1)c1ccc(F)cc1 (centres undefined) | 10.5% (inactive)
c1ccc(-c2cc(N3CCCCC3)c3ccccc3n2)cc1 | 16% (inactive)
Cc1nc(N)[nH]c(=O)c1Oc1cccc(C(F)(F)F)c1 | 3.61% (inactive)
O=C(Nc1nnc(Cc2ccc(Cl)cc2)s1)c1ccncc1 | 2.31% (inactive)
CCc1nnc(NC(=O)CCC(=O)NCc2ccccc2OC)s1 | 15% (inactive)
O=C(NNC(=S)NC1CC2CCC1C2)c1ccc(Cl)cc1 (centres undefined) | 7.4% (inactive)
COP1(=O)C[C@@H](O)[C@@H](O)[C@@H](COCc2ccccc2)O1 (some centres undefined) | 5.94% (inactive)
COc1ccc(SCCN2CCN(CC(C)C)CCC2=O)cc1 | 7.64% (inactive)
Oc1[nH]c2ccc(Br)cc2c1N=Nc1nn[nH]n1 | 12.3% (inactive)
Cc1cc(N)n(-c2ccc(S(=O)(=O)N3CCCC3)cc2[N+](=O)[O-])n1 | 3.82% (inactive)
O=c1[nH]c(CSc2ccccc2)nc2c1oc1ccccc12 | 7.45% (inactive)
O=C(COc1ccc(Cl)cc1[N+](=O)[O-])N1CCCCC1 | 2.91% (inactive)
O=C(CS(=O)(=O)c1cn(Cc2ccc(Cl)cc2)c2ccccc12)N1CCOCC1 | 45.4% (active)
Cc1ccccc1NC(=O)Nc1ccccc1N1CCCCC1 | 5.71% (inactive)
Nc1nc(Sc2ncccc2[N+](=O)[O-])n[nH]1 | 7.38% (inactive)
COc1cccc(NC(=O)CS(=O)(=O)c2cn(CC(=O)N3CCOCC3)c3ccccc23)c1 | 2.47% (inactive)
Cc1noc(C)c1C(=O)OCC(=O)N1CCN(S(=O)(=O)c2ccc3ccccc3c2)CC1 | 1.83% (inactive)
COC(=O)c1c(C)oc(C)c1S(=O)(=O)NCc1ccc(Cl)cc1 | 6.03% (inactive)

SMILES | inhibition
Cc1nc(=O)c(-c2ccccc2)c(C)n1-c1ccc(Br)cc1 | 7.02% (inactive)
CCOC(=O)NNc1cc(C(F)(F)F)ccn1 | 9.46% (inactive)
CC(C)=CCC/C(C)=C/C(=O)O | 4.62% (inactive)
CCN(CC(=O)Nc1ccc(S(=O)(=O)N2CCCC2)cc1)CC(=O)Nc1cccc(OC)c1 | 3.63% (inactive)
Nc1ccccc1Sc1cc(Cl)nnc1Cl | 12.7% (inactive)
O=C(CN1C(=O)CC(c2ccccc2)=Nc2ccccc21)NC1CCCCC1 | 12.2% (inactive)
COc1ccc(CCNC(=O)CCn2c(=O)oc3ccccc32)cc1OC | 7.51% (inactive)
Cc1cc(C)c(NC(=O)CN2C(=O)NC(Cc3ccccc3)C2=O)c(C)c1 (centres undefined) | 0.73% (inactive)
CCOc1c(Nc2cccc(Cl)c2)c(=O)c1=O | 8.16% (inactive)
O=C(Nc1cccnc1Oc1ncnc2cc(Cl)ccc12)c1ccc(F)cc1 | 0.47% (inactive)
CS(=O)(=O)c1ccc2nc(NC(=O)c3ccc(N4CCCC4=O)cc3)sc2c1 | 1.85% (inactive)
COC(=O)CCCC1=CC2=CC(=O)C(C)(OC(=O)c3cccs3)C(=O)C2=CN1CC(C)C (centres undefined) | 7.73% (inactive)
COC(=O)c1cc(S(=O)(=O)N2CCC(C(N)=O)CC2)oc1C | 1.7% (inactive)
C=CCC1(C#N)C(=S)NC(C)=C(C(=O)OCC)C1c1ccccc1 (centres undefined) | 6.96% (inactive)
C/C(=N/NC(=O)CC(=O)N/N=C(\C)c1ccc([N+](=O)[O-])cc1)c1ccc([N+](=O)[O-])cc1 | 6.83% (inactive)
c1ccc(-n2cccc2)c(N2CCCCC2)c1 | 46.9% (active)
CCCCCCNS(=O)(=O)c1ccccc1Br | 9.21% (inactive)
NC(=O)c1nnsc1-c1ccc(-c2snnc2C(N)=O)cc1 | -1.04% (inactive)
C=C(C)C(=O)O[C@H]1C/C(C)=C\C(=O)/C=C(\C)[C@H](O)[C@@H]2OC(=O)C(=C)[C@@H]21 | 8.34% (inactive)
CC(C)(C)NC(=O)/C(=C/c1cccnc1)NC(=O)c1ccco1 | 15.3% (inactive)
Cc1cnc(NC(=O)c2ccccn2)s1 | 7.08% (inactive)
C=CCCN(Cc1ccccc1)S(=O)(=O)c1ccccc1Br | 5.98% (inactive)
CCC1SC(CC)C(=O)N(CC(=O)NC2CCCCC2)C1=O (centres undefined) | 101% (active)
COc1ccccc1-c1c(C#N)c(N)nc2c1CCC2 | -2.02% (inactive)

SMILES | inhibition
Cc1cc(-n2cnc(-c3cn(C)nc3C)n2)no1 | 11.1% (inactive)
O=C1NNC(c2ccccc2)=N/C1=C\c1ccc(Cl)cc1 | 0.78% (inactive)
CC(C)c1ccc(NC(=S)NC2CC3C=CC2C3)cc1 (centres undefined) | 3.63% (inactive)
Cc1ccc(Nc2nc(N)nc(CSc3nnc(C)s3)n2)cc1 | 4.96% (inactive)
C=CCn1c(=S)sc2c(=O)[nH]c(C)nc21 | 1.68% (inactive)
CCOc1cc(CO)ccc1OCC(=O)N1CCCCC1 | 52.6% (active)
CCOC(=O)COc1nc(C)cc(C(F)(F)F)c1C#N | -0.55% (inactive)
S=c1[nH]nc(-c2cc(-c3ccsc3)n[nH]2)n1-c1ccccc1 | 4.05% (inactive)
COc1ccc(C(CC(=O)N2CCN(c3ccccc3)CC2)c2c(O)cc(OC)cc2OC)cc1 (centres undefined) | 1.72% (inactive)
Cc1ccc(-n2ncc3c2ncn2nc(-c4ccco4)nc32)c(C)c1 | 14.2% (inactive)
CCc1ccc[n+](-c2nc([O-])sc2C=O)c1 | 9.94% (inactive)
COc1ccc2c(c1)c1ncn(Cc3ccccn3)c(=O)c1n2C | -1.96% (inactive)
O=c1[nH]nc(SCCS(=O)(=O)c2ccc(F)cc2)n1-c1ccccc1C(F)(F)F | 6.99% (inactive)
CCCCN1Cc2c(nc3cc(-c4ccccc4)[nH]n3c2=O)C1=O | -5.1% (inactive)
Cc1ccc(NNC(=O)C2CCC2)cc1C | 10.5% (inactive)
Cc1cc(C)cc(OCC(=O)O/N=C(\N)Cc2ccc([N+](=O)[O-])cc2)c1 | 0.85% (inactive)
Cc1nc(Cl)c(C#N)c2c1CCCC2 | 2.37% (inactive)
CN(c1ccc(OCC(=O)NC2=NCCS2)cc1)S(=O)(=O)c1ccc(F)cc1 | 7.4% (inactive)
COc1c(O)cc2oc(-c3ccc(O)c(O)c3)cc(=O)c2c1O | 2.88% (inactive)
Brc1ccc(-c2nn[nH]n2)cc1 | 12.5% (inactive)
C/C=C(/C)C(=O)O[C@@H]1c2cc3c(c4c2[C@@]2(CO4)C(=O)C(OC)=C(OC)C=C2C[C@@H](C)[C@H]1C)OCO3 | 12.9% (inactive)
C=C1CCN([C@H](C(=O)NCc2cc(OC)c(OC)c(OC)c2)C(C)C)S(=O)(=O)c2ccccc21 | 4.35% (inactive)
